Drawing on PubChem BioAssay (EPA / NIEHS), this text covers outcome and AC50 for 31 compounds.

Experiment [1] in a line: CCTE_Shafer_MEA_dev_per_network_spike_spike_number_mean: CCTE's Neural Network Formation Assay for Mean Number of Spikes in a Network Spike, Shafer Lab (AID 2284053).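 For AC50: fitted as decrease in spikes per network spike relative to DMSO.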 The gist of the method: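 Rat cortical primary cultures on 48-well MEA; compound from day 0, re-dosed with full media change DIV 5, 9. Recorded DIV 5, 7, 9, 12; spikes in 0.05 s window at network-spike peak ÷ total network spikes; AUC; loss vs DMSO.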

Experiment [2] is described as follows: CCTE_Shafer_MEA_dev_per_network_spike_spike_percent: CCTE's Neural Network Formation Assay for Percent of Spikes in a Network Spike, Shafer Lab (AID 2284054). Summed up: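 Primary rat cortical neurons on 16-electrode MEA wells (PEI-coated, laminin at plating), exposed from day 0 with renewal at DIV 5 and 9; spikes within 0.05 s of network-spike peaks over total spikes, AUC across days 5, 7, 9, 12.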

Experiment [3] can be described thus: CCTE_Shafer_MEA_dev_LDH: CCTE's Lactate Dehydrogenase Assay for Cytotoxicity in the Neural Network Formation Assay, Shafer Lab (AID 2284068; active = hit-call score of the fitted dose curve at least 0.9, where 1 is the maximum;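 note: exposure for twelve days from plating with re-dosing on DIV 5 and 9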). The gist of the method: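 Rat cortical primary neurons, MEA culture; dosing day 0–12, full medium plus compound exchange DIV 5, 9. Read-out: LDH enzyme activity, spectrophotometric. DMSO = negative control/baseline; signal loss → cytotoxicity.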

A short description of experiment [4]: CCTE_Shafer_MEA_dev_mutual_information_norm: CCTE's Neural Network Formation Assay for Mutual Information Normalization, Shafer Lab (AID 2284091).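 For AC50: mutual information between electrodes summarised as area under curve across four recording days; potency is for a decrease in mutual information relative to DMSO.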 The gist of the method:
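Rat cortical cultures, 48-well MEA, continuous exposure DIV 0–12 with full media/compound change DIV 5 and 9. Readout: inter-electrode mutual information, AxIS adaptive spike detection; AUC across DIV 5/7/9/12 recordings; DMSO baseline, negative fitting direction.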

The nature of experiment [5]: CCTE_Shafer_MEA_dev_correlation_coefficient_mean: CCTE's Neural Network Formation Assay for Mean Correlation Coefficient, Shafer Lab (AID 2284093).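 For AC50: well mean pairwise spike train correlation integrated as AUC over recording days 5 to 12; potency fitted for loss of correlation relative to DMSO vehicle wells.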 The gist of the method: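 Rat cortical cultures, 1.5 x 10^5 cells/well, dosed from day 0 for 12 days. Spontaneous spikes recorded DIV 5/7/9/12; electrode-pair correlation coefficients averaged, AUC taken. Fit in loss direction vs DMSO.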

The next experiment concerns DIO3 (gene 1735). Put plainly: CCTE_GLTED_hDIO3: CCTE's human Deiodinase 3 (DIO3) Inhibition Assay, Great Lakes Toxicology and Ecology Division (GLTED) Lab (AID 2284055; active = hit-call score of the fitted dose curve at least 0.9, where 1 is the maximum;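 for AC50: potency is for inhibition seen as loss of released iodide signal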). As to the method:
CCTE_GLTED_hDIO3 is a cell-free, single-readout assay designed to test the inhibitory activity of chemicals toward human iodothyronine Deiodinase type 3 (DIO3) enzyme. Enzyme is incubated in presence of test chemical for 3 hours during which uninhibited enzyme liberates free iodide from substrate. Free iodide is measured in a second step using the Sandell-Kolthoff method.CCTE_GLTED_hDIO3 is the assay component measured from the CCTE_GLTED_hDIO3 assay. It is designed to make measurements of enzyme activity, a form of enzyme reporter, as detected with absorbance signals by spectrophotometry.Data from the assay component CCTE_GLTED_hDIO3 was analyzed into 1 assay endpoint. This assay endpoint, CCTE_GLTED_hDIO3, was analyzed in the positive analysis fitting direction relative to DMSO as the negative control and baseline of activity. Using a type of enzyme reporter, loss-of-signal activity can be used to understand changes in the enzymatic activity as they relate to the gene DIO3. Furthermore, this assay endpoint can be referred to as a primary readout, because the performed assay has only produced 1 assay endpoint. To generalize the intended target to other relatable targets, this assay endpoint is annotated to the 'deiodinase' intended target family, where the subfamily is 'deiodinase Type 3'.
[…] assay, developed at Great Lakes Toxicology and Ecology Division (GLTED) within the EPA's Center for Computational Toxicology and Exposure (CCTE), is designed to test the chemicals' ability to inhibit DIO3. Assay uses human deiodinase type 3 (DIO3) enzyme produced with adenovirus expression system. Assay is based on iodide release measured by the Sandell-Kolthoff method and is run in 96-well plate format with assay plates run in triplicate (n=3). The method used for the deiodinase assay was largely based on Renko et al. (2012, 2015). These works describe the utilization of the SK reaction to measure deiodinase-liberated iodide in a 96-well-plate format. The SK reaction is based on the reduction of the yellow-colored cerium IV to the non-colored cerium III by arsenic, with the rate of this reaction increased in the presence of iodide in a concentration-dependent manner (Sandell and Kolthoff, 1937). Iodinated test chemicals can interfere as competitive inhibitors, or if the stock chemical has contaminating free-iodide present. Other chemicals, e.g.: nitrite, iron, and thiocyanate can interfere with the Sandell-Kolthoff reaction (see Sandell and Kolthoff, 1937).

Experiment [6] can be described thus: UKN2_HCS_IMR90_neural_migration: University of Konstanz (UKN) Leist Lab Neural Crest Cell Migration Assay in human induced IMR90 Pluripotent Stem Cells (UKN2) (AID 2284204). To be noted: actives raise or lower the signal. The gist of the method:
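iPSC-derived IMR90 neural crest cells on PLO/laminin/fibronectin were seeded around silicone stoppers; after stopper removal, migration in N2-S medium with EGF and FGF ran 24 h before 24 h chemical exposure. Calcein-AM/Hoechst high-content imaging; bidirectional fit versus DMSO.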

A short description of experiment [7]: IUF_NPC1b_proliferation_BrdU_72hr: Leibniz Research Institute for Environmental Medicine (IUF) 72-hour Neural Progenitor Cell Bromodeoxyuridine (BrdU) Proliferation Assay (NPC1b) (AID 2284207). Summed up:
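hNPC spheres (primary, GW 16-19 fetal cortex), single sphere/well, EGF+FGF medium; 72 h compound, no renewal; BrdU pulse last 16 h; luminescent ELISA; activity vs DMSO baseline; growth-factor withdrawal as positive control.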

A short description of experiment [8]: IUF_NPC1a_proliferation_area_72hr: Leibniz Research Institute for Environmental Medicine (IUF) 72-hour Neural Progenitor Cell Proliferation Area Assay (NPC1a) (AID 2284208). The gist of the method: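 hNPC spheres (human fetal cortex, GW 16-19), one per poly-Hema U-bottom well; EGF+FGF medium; dosed day 0, no re-dosing; 72 h, 37C, 5% CO2; phase-contrast sphere area; DMSO = baseline; minus-GF = positive ctrl.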

Experiment [9] can be described thus: CCTE_Shafer_MEA_acute_LDH: CCTE's Lactate Dehydrogenase Assay for Cytotoxicity in the Neural Acute Assay, Shafer Lab (AID 2284086; active = hit-call score of the fitted dose curve at least 0.9, where 1 is the maximum;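 note: active means LDH release rises above DMSO vehicle level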). The gist of the method:
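Released lactate dehydrogenase, read at 490 nm, indicated cytotoxicity after acute 40-min compound treatment of rat cortical neuron networks grown on 48-well MEA plates.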

Records with an inconclusive call do not appear. Where a structure was tested more than once in an assay, its records may differ in their call. Activity calls are given as the source filed them. Rule for the calls, unless noted: active = hit-call score of the fitted dose curve at least 0.9, where 1 is the maximum; inactive = score below 0.9.

Consider `OCC(F)(F)C(F)(F)C(F)(F)C(F)F`, for which the compound was called inactive in [1], in experiment [2], in [3], in experiment [4] and in experiment [5].
With `FC(F)(F)C(F)(F)C(F)(F)C(F)(F)C(F)(F)CCI`, the AC50 in [1] was 15 µM (active); in experiment [3] it was 21.8 µM (active); in [5] it was 25.2 µM (active). Also, the outcome in experiment [2] and in [4] was inactive.
As for `CC(Cc1ccc(O)c(O)c1)C(C)Cc1ccc(O)c(O)c1` (stereo not drawn), in the experiment on DIO3 (gene 1735), the AC50 was 0.0863 µM (active).
For `CC(CCl)OP(=O)(OC(C)CCl)OC(C)CCl` (stereo not drawn), the AC50 in [1], in experiment [2] and in experiment [3] was 50 µM (active) throughout. Further, the result in experiment [1], in [2], in experiment [3], in experiment [4], in experiment [5] and in [6] was inactive. Moreover, the compound was classed as inactive in experiment [7] and in experiment [8].
Consider `O=C(O)C(F)(F)C(F)(F)C(F)(F)C(F)(F)C(F)(F)C(F)(F)C(F)(F)C(F)(F)C(F)(F)C(F)(F)C(F)(F)C(F)(F)F`, for which the AC50 with DIO3 (gene 1735) is 32.8 µM (active).
As to `CCCCCCOC(=O)c1ccccc1O`, in [9], the compound was classed as inactive.
Consider `O=C(O)C(F)(F)C(F)(F)C(F)(F)F`, for which the compound was called inactive in experiment [1], in [2], in [3], in experiment [4] and in experiment [5].
Turning to `NC(=O)C(F)(F)C(F)(F)C(F)(F)C(F)(F)F`, the outcome in experiment [1], in experiment [2], in [4] and in experiment [5] was inactive.
As for `O=C(O)C(F)(F)C(F)(F)C(F)(F)C(F)(F)C(F)(F)C(F)(F)C(F)(F)C(F)(F)Cl`, the call in experiment [1], in [2], in experiment [3], in experiment [4] and in [5] was inactive.
As to `FC(F)(F)C(F)(F)CNCC(F)(F)C(F)(F)F`, the compound was called inactive in experiment [1], in [2], in experiment [4] and in experiment [5].
Take `CC(C)(C)C(=O)CC(=O)C(F)(F)C(F)(F)C(F)(F)F`: the AC50 was 25.3 µM (active) in experiment [1], 22.5 µM (active) in experiment [2], 21.9 µM (active) in experiment [3] and 24.1 µM (active) in [5]. Besides, the call in experiment [4] was inactive.
For the compound `O=C(O)C=C(C(F)(F)F)C(F)(F)F`, the compound was classed as inactive in [1], in [2], in experiment [3], in experiment [4] and in [5].
`O=C(O)C(F)(F)C(F)(F)C(F)(F)C(F)(F)C(F)(F)C(F)(F)C(F)(F)C(F)(F)C(F)(F)C(F)(F)C(F)(F)C(F)(F)C(F)(F)F`: in the experiment with DIO3 (gene 1735), the AC50 was 33.1 µM (active).
Regarding `CCN(Cc1cccc(S(=O)(=O)O)c1)c1ccc(C(=C2C=CC(=[N+](CC)Cc3cccc(S(=O)(=O)O)c3)C=C2)c2ccc(O)cc2S(=O)(=O)[O-])cc1`, the AC50 in the experiment with DIO3 (gene 1735) is 51.3 µM (active).
Consider `FC(F)(F)C(F)(F)C(F)(F)C(F)(F)C(F)(F)C(F)(F)CC1CO1` (stereo not drawn), for which the compound was called inactive in experiment [1], in [2], in experiment [4] and in experiment [5].
In the case of `C=C(C)C(=O)OCC(F)(F)C(F)(F)C(F)(F)F`, the outcome with DIO3 (gene 1735) was inactive.
With `OC[C@@H](O)[C@@H](O)[C@H](O)[C@@H](O)CO`, the call in experiment [1], in [2], in experiment [3], in experiment [4], in experiment [5] and in [7] was inactive. The call in [8] was inactive.
As to `COC(=O)CCC(F)(F)C(F)(F)C(F)(F)C(F)(F)F`, the outcome in experiment [1], in [2], in [3], in experiment [4] and in [5] was inactive.
On to `O=S(=O)(OCC(F)F)C(F)(F)F`, for which the compound was called inactive in [1], in [2], in [3], in [4] and in experiment [5].
Turning to `OCCCC(F)(F)C(F)(F)C(F)(F)F`, the result in [1], in [2], in experiment [3], in experiment [4] and in [5] was inactive.
For the compound `O=P(O)(O)OCCC(F)(F)C(F)(F)C(F)(F)C(F)(F)C(F)(F)C(F)(F)F`, the call in experiment [1], in [2], in experiment [4] and in experiment [5] was inactive. In addition, the AC50 in experiment [3] is 21.5 µM (active).
In the case of `O=C(O)C(F)(F)C(F)(F)C(F)(F)C(F)(F)C(F)(F)C(F)(F)C(F)(F)C(F)(F)C(F)(F)C(F)F`, the compound was classed as inactive in experiment [1], in experiment [2], in experiment [3], in experiment [4] and in experiment [5]. The AC50 in the experiment with DIO3 (gene 1735) is 138 µM (active).
On to `CCCCC(CC)COP(=O)(O)OCC(CC)CCCC` (stereo not drawn), for which, in experiment [9], the outcome was inactive.
As for `O=C(O)C(F)(F)C(F)(F)C(F)F`, the call in experiment [1], in experiment [2], in experiment [3], in [4] and in experiment [5] was inactive.
Take `Cc1ccc(S(=O)(=O)OCC(F)(F)C(F)(F)C(F)(F)C(F)(F)C(F)(F)C(F)F)cc1`: the compound was classed as inactive in experiment [1], in experiment [2], in [3], in experiment [4] and in experiment [5].
Turning to `OCC(F)(F)C(F)(F)C(F)(F)C(F)(F)C(F)(F)C(F)F`, the compound was called inactive in experiment [1], in experiment [2], in experiment [3], in experiment [4] and in experiment [5].
Regarding `O=S(=O)(OCCOC(F)(F)F)C(F)(F)F`, the compound was called inactive in experiment [1], in [2], in experiment [4] and in [5].
Take `OCC(F)(F)C(F)(F)C(F)(F)F`: the call in experiment [1], in experiment [2], in [4] and in [5] was inactive.
With `c1ccc(B(c2ccccc2)c2ccccc2)cc1`, the concentration at half-maximal activity (AC50) in the experiment with DIO3 (gene 1735) is 100 µM (active).
With `N=C(N)C(F)(F)C(F)(F)C(F)(F)C(F)(F)C(F)(F)C(F)(F)C(F)(F)F`, the compound was classed as inactive in experiment [1], in [2] and in experiment [4]. Besides, the AC50 in experiment [3] was 24.5 µM (active); in experiment [5], 15 µM (active).
`C=CC(=O)OCC(F)(F)C(F)(F)C(F)(F)C(F)(F)COC(=O)C=C`: the AC50 in experiment [1] was 4.18 µM (active); in experiment [2], 4.37 µM (active); in the experiment on DIO3 (gene 1735), 32.8 µM (active); in experiment [3], 4.28 µM (active); in experiment [4], 2.2 µM (active); in [5], 4.1 µM (active).

As usually defined, the AC50 is the concentration at which the activity in the assay is half-maximal.
